A selection: hits, their analogues and other compounds. The true share with any hit is near 18%.
TDP1 inh = inhibitors of human tyrosyl-DNA phosphodiesterase TDP1. Q9NUW8. recombinant TDP1, AlphaScreen DNA substrate cleavage. Potency, µM (titrated, usually from 130 µM), for inactives: top-dose activity change, negative = inhibition, usual class: inhibitors. 350,000 tested, 0.28% active. AID 485290; also: potency is read from the fitted curve at half-maximal effect; % is scaled to controls: 0 for no effect and ±100 for the full control effect; nearly all actives have a fitted effect of over 40% in size
Target sequence (Q9NUW8 whole entry, looked up): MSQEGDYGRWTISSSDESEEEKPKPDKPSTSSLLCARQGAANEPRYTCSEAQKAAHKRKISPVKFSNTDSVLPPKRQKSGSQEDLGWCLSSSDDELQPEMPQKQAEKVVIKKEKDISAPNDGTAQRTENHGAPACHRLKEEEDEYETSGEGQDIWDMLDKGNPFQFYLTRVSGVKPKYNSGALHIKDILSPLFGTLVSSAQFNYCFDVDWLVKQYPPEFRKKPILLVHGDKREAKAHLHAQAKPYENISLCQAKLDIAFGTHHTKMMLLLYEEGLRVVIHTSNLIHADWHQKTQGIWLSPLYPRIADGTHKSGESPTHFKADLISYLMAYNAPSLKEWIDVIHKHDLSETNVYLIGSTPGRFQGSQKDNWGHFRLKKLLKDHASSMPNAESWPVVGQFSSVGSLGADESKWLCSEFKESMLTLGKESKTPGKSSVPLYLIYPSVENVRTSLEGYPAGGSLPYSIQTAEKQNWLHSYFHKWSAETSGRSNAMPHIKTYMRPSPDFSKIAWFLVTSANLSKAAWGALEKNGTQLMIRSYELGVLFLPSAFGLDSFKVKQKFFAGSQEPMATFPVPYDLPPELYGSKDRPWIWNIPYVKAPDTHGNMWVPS
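Recombinant human Tdp1 (E. coli-expressed, 1 nM final) preincubated with compounds 15 min at room temperature, then 5'-biotin/3'-phosphotyrosine-FITC DNA substrate (15 nM final) added for 5 min. AlphaScreen beads (10 ug/ml final) added 10 min; cleavage lowers signal.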
HepG2 tox = kills HepG2 cells in TGF-b inhibitor counter-screen; AID 588856; HepG2 CAGA-GFP viability, ATP luminescence, 18 h; 410,000 tested, 0.76% active; Potency, µM (top dose mostly 46.1 µM), inactives show at the top dose activity change, negative = cytotoxicity, hits mostly cytotoxic; also: potency is read from the fitted curve at half-maximal effect
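HepG2 CAGA-GFP cells (1000/well, DMEM with 1% FBS) received compound, then TGF-beta at 500 pg/mL final, and were incubated 18 hours at 37 degrees C. Viability was read by CellTiter-Glo luminescence. Media-only wells were set as complete cell-killing and DMSO as no toxicity.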
TGFb SMAD3 inh = inhibitors of TGF-b signaling; 410,000 tested, 1.2% active; Potency, µM (series often up to 46.1 µM), without a hit: at the highest dose activity, negative = inhibition, hits mostly inhibitors; HepG2 CAGA-GFP TGF-b/SMAD3 reporter, GFP fluorescence, 18 h; TGF-beta stimulated, 500 pg/mL final; also: potency is read from the fitted curve at half-maximal effect; % is scaled to controls: 0 for no effect and ±100 for the full control effect; nearly all actives have a fitted effect of over 65% in size
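Per well, imaged GFP fluorescence of HEPG2 CAGA-GFP cells gives the signal; cells get compound, then TGF-beta (500 pg/mL final), 18 h at 37 degrees C; %Activity versus -TGF-beta and +DMSO controls.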
DT40 TDP1 CPT = growth inhibition of DT40 Tdp1-/-;hTDP1 cells with camptothecin (screen for TDP1 inhibitors). chicken DT40 Tdp1-/-;hTDP1 cells + 20 nM CPT, ATP luminescence, 48 h. Potency, µM (series often up to 46.2 µM), for inactives: at the highest dose activity change, negative = growth inhibition, hits mostly inhibitors. 420,000 tested, 12% active; also: potency is read from the fitted curve at half-maximal effect; % is scaled to controls: 0 for no effect and ±100 for the full control effect; nearly all actives have a fitted effect of over 55% in size
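Chicken DT40 Tdp1-/- cells stably complemented with human TDP1 were seeded at 400 cells/well in medium containing 20 nM camptothecin, exposed to pin-transferred compounds, and grown at 37 °C for at least 48 hr. Viability was read as ATP luminescence.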
IL-1B inflam inh = blocks inflammasome-driven IL-1 beta release. THP-1 LPS/ATP IL-1B secretion, AlphaLISA, 16 h; active compounds read low. activity change, % at 57.5 µM. 360,000 tested, 4.7% active; in the data active = activity change below about -50%; inconclusive = mostly about -30% to -49%; also: % is scaled to controls: 0 for no effect and ±100 for the full control effect
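THP-1 cells pretreated 1 hr with compounds (up to 57.5 uM final), then stimulated with LPS (250 ng/mL final) plus ATP (1.25 mM final); secreted IL-1B measured by AlphaLISA after 16 hr, decreased signal indicating inhibition.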
TDP1 cell noCPT = qHTS for Inhibitors of human tyrosyl-DNA phosphodiesterase 1 (TDP1): qHTS in cells in absence of CPT | DT40 Tdp1-/- hTDP1 cells, no CPT, ATP luminescence, 48 h | Potency, µM (top dose mostly 46.2 µM), for inactives: top-dose activity change, negative = growth inhibition, usual class: inhibitors | 420,000 tested, 15% active; also: potency is read from the fitted curve at half-maximal effect; % is scaled to controls: 0 for no effect and ±100 for the full control effect; nearly all actives have a fitted effect of over 55% in size
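A cellular qHTS used chicken DT40 cells lacking endogenous Tdp1 but carrying stably transfected human TDP1. Compounds were applied without camptothecin, and cell growth kinetics were judged by ATP-dependent luminescence after ≥48 hr.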
* = called active by the depositor; ? = inconclusive; / = no result given; ! = repeats disagree; [ ] = another dose, or the depositor's remark. Unless noted, calls follow the shape of the dose curve; as a rule, active = well fitted curve in the direction sought with a large enough effect; inconclusive = small, poorly fitted or top-dose-only effect, or another doubt; inactive = no such curve, though single readings can be large; an effect the other way counts as inactive or inconclusive.

SMILES	TDP1 inh	HepG2 tox	TGFb SMAD3 inh	DT40 TDP1 CPT	IL-1B inflam inh	TDP1 cell noCPT
N[C@@]1(C(=O)O)CC[C@H](C(=O)O)C1	17%[56.1 µM]	/	/	-18%	/	-17%
CCCn1c(=O)n(C)c(=O)c2c(SCC(=O)NC34CC5CC(CC(C5)C3)C4)nc(CC(C)C)nc21	-1%	17%	3%	15µM*	8	?
COc1ccc(/C=C/c2nc(-c3ccccc3O)n(-c3ccccc3)n2)cc1OC	/	-20%	7%	10µM*	/	10µM*
O=Cc1cn(Cc2ccc([N+](=O)[O-])cc2)c2ccccc12	5%	-3%	2.2µM*	?	0	?
OC[C@@H](O)[C@H]1O[C@@H]2O[C@H](C(Cl)(Cl)Cl)O[C@@H]2[C@H]1O	/	/	/	6%	/	0%
Ic1ccccc1CNC1C2CCN(CC2)C1C(c1ccccc1)c1ccccc1 (stereo unspecified)	4%	/	/	/	/	/
O=c1oc2ccccc2cc1-c1cn2cc(Cc3ccc(F)cc3)sc2n1	4%	-7%	0%	5.2µM*	/	2.1µM*
COc1cc2c3c(c1OC)-c1cc(O)ccc1CC3NCC2 (stereo unspecified)	5%	14%	?	-5%	40	?
COc1ccc(CNC(=O)CSCc2cnn(-c3ccccc3)c2-n2cccc2)cc1OC	8%	-28%	?	15µM*	/	13µM*
COc1ccc(NC(=O)CN2C(=O)C(C)N=C(c3ccccc3)c3ccccc32)cc1OC (stereo unspecified)	2%	12%	30%	3%	/	-20%
O=c1c2ccccc2nc(/C=C\c2cccc(Br)c2)n1-c1ccc(O)cc1	-3%[12.3 µM]	-105%	13µM*	?	/	?
C[C@@H]1O[C@H](C[N+](C)(C)C)C[C@@H]1O	5%	/	/	16%	/	-5%
CC(C)CCOP(=O)(c1ccc(N(C)C)cc1)C(O)c1ccccc1 (stereo unspecified)	/	-30%	-12%	?	14	?
CN1C(=O)C(=Cc2ccc(N3CCCCCC3)o2)C(=O)N(C)C1=S	5%	-3%	114%	?	-26	23µM*
COc1cc(NCCCn2cnc(C(=O)Nc3ccc(C)c(C)c3)n2)cc(OC)c1OC	/	-1%	-5%	-22%	-18	?
COc1cc(C2C(C#N)=C(N)Oc3cc(O)ccc32)cc(OC)c1OC (stereo unspecified)	3%	-6%	35%	1µM*	20	1µM*
Cn1c(=O)oc2cc(S(=O)(=O)NC3CCCCCCC3)ccc21	0%	-43%	-6%	-21%	-4	?
CCN(CC)P(=O)(Nc1ccc(Br)cc1)c1c(C)nn(CCC#N)c1NC(=O)c1ccc(Cl)cc1 (stereo unspecified)	6%	-17%	-29%	?	-19	?
CN1C[C@H](C(=O)N[C@]2(C)O[C@@]3(O)[C@@H]4CCCN4C(=O)[C@H](Cc4ccccc4)N3C2=O)CC2c3cccc4[nH]cc(c34)C[C@H]21 (stereo partly specified)	/	-17%	-1%	?	-15	18µM*!
C=CCN1Cc2ccccc2-n2nncc2C1	/	11%	-10%	6%	20	4%
Cc1cccc2sc(NC(=O)c3cccn(Cc4ccccc4)c3=O)nc12	3%	-14%	-15%	?	/	13µM*
O=C1CNC(c2ccccc2Cl)c2cc(Br)ccc2N1 (stereo unspecified)	/	-3%	-27%	-10%	-5	8.2µM*
CN1CCN(C(=O)COc2ccc3ccccc3c2)CC1	/	-19%	3%	-3%	16	7%
NCCCCN=C(N)N	8%[56.1 µM]	/	/	8.4µM*!	/	6.7µM*!
CC(C)Oc1cccc(NC(=O)c2cccn(Cc3ccc4c(c3)OC(F)(F)O4)c2=O)c1	-3%	7%	0%	?	-17	?
SMILES	TDP1 inh	HepG2 tox	TGFb SMAD3 inh	DT40 TDP1 CPT	IL-1B inflam inh	TDP1 cell noCPT
CC1(C)S[C@@H]2[C@H](N)C(=O)N2[C@H]1C(=O)O	/	/	/	-8%[9.04 µM]	/	-5%[9.04 µM]
CCOc1cc2c(cc1OCC)-n1cccc1C(c1cccc([N+](=O)[O-])c1)NC2 (stereo unspecified)	/	-18%	?	23µM*	-16	18µM*
C[N+]1=Cc2cc3c(cc2CC1)OCO3	10%[56.1 µM]	/	/	5%	/	-10%
O=[N+]([O-])c1ccc(NCc2ccc(Cl)cc2)c2ccncc12	/	3%	-1%	23µM*	-57*	21µM*
CCCn1cc(S(=O)(=O)c2ccc(OC)cc2)c(=O)c2cc(F)c(N3CCCCCC3)cc21	-1%	-8%	-12%	?	/	23µM*
O=C1C=C2C(=CCOC2O)O1 (stereo unspecified)	5%[56.1 µM]	/	/	0.1µM*	/	0.15µM*
CCOc1cc(C2NCc3ccccc3-n3cccc32)ccc1O (stereo unspecified)	4%	-8%	-7%	23µM*	-57*	?
CN1[C@@H]2CC(OC(=O)[C@H](CO)c3ccccc3)C[C@@H]1[C@H]1O[C@H]12 (stereo partly specified)	13%[56.1 µM]	/	/	-1%	/	14%
Nc1nccc(-c2c(-c3ccc(F)cc3)ncn2C2CCNCC2)n1	5%	/	/	/	/	/
CC(=O)c1cn(CCCOc2ccccc2)c2ccccc12	-2%	-33%	?	?	-4	16µM*
CNC(C)CC1CCCCC1 (stereo unspecified)	/	/	/	-3%	/	-14%
Cc1ccc2c(c1)c(=O)c1c3n2CCN(CC2CO2)C3CC1 (stereo unspecified)	-6%	3%	17%	18µM*	5	?
OC1(c2ccccc2)CCNC2CCCCC21 (stereo unspecified)	/	-16%	4%	18µM*	-21	?
ClCCN(CCCl)c1ccc(-n2cnc3c(Cl)ncnc32)cc1	/	2%	4%	6.5µM*	-96*	6.5µM*
CCCCc1ccc(NC(=O)c2ccc3c(c2)CCN3S(=O)(=O)CC)cc1	9%	-7%	-27%	7.3µM*	/	3.7µM*
CCC(OC(C)=O)C(CC(C)NC)(c1ccccc1)c1ccccc1 (stereo unspecified)	/	/	/	22µM*	/	25µM*
Cc1ccc(-n2c(/C=C/c3cc(Br)cs3)nc3ccccc3c2=O)cc1C	3%	-18%	8%	?	/	?
